A word on the AC50: it is the concentration at which the activity in the assay is half-maximal.

SMILES strings stand for the structures. The whole screen tested about 16,000 compounds, of which about 5,700 (36%) were called active. Roughly 24% stayed inconclusive and do not appear here. The list shows a part of the results. A number with no mark means an inactive call. The call rests on the fitted dose curve; in most records, active means well fitted curve in the direction sought with a large enough effect; inconclusive means small, poorly fitted or top-dose-only effect, or effect the other way; inactive means no such curve, though single readings can be large or run the other way.
On the % scale 0 is the no-effect control and ±100 the full control effect.

In the assay the target is Cytochrome P450 1A2 (Homo sapiens) (UniProt P05177). In words: Cytochrome panel assay with activity outcomes. Particulars: recombinant CYP, pro-luciferin dealkylation, luminescence, p450-cyp1a2; series mostly up to 57.1 µM; activity, negative = inhibition: at the top concentration.
Cytochrome P450 1A2 (Homo sapiens), sequence (P05177 whole entry, looked up): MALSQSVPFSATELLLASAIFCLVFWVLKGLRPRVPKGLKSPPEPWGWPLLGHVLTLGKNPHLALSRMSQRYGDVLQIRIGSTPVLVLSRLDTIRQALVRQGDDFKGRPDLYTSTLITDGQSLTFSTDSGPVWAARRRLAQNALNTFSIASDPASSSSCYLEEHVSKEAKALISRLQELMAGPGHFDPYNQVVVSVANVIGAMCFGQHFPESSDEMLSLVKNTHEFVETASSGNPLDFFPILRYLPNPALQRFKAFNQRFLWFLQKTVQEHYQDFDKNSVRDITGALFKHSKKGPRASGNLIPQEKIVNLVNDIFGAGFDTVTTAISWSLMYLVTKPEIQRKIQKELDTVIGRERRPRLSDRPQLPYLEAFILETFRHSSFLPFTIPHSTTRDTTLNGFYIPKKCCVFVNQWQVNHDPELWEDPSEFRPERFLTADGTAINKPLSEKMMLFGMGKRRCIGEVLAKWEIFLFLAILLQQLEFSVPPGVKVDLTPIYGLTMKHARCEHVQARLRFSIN
Turning to `Cc1ccc(NC(=O)/C(=C/c2cccc([N+](=O)[O-])c2)NC(=O)C2CCCCC2)c(C)c1`, the “activity, negative = inhibition” value was 10.1%.

Consider `Cc1[nH]n(C(C)(C)C)c(=O)c1Sc1ccccc1`, for which the “activity, negative = inhibition” value is 14.3%.

Take `CCCCCCCCCCCCCCCCCCOC[C@@H](COP(=O)([O-])OCC[N+](C)(C)C)OC`: the “activity, negative = inhibition” value is 7.62%.

As to `O=S(=O)(c1ccc(Cl)cc1)c1cnc(-c2cccnc2)nc1-c1ccccc1`, the “activity, negative = inhibition” value is -29.7%.

For the compound `CNc1cc(CS(=O)c2ccccc2)nc(-c2ccccc2)n1` (stereo not given), the concentration at half-maximal activity (AC50) was 14.1 µM (active).

Regarding `O=C(/C=C/c1ccc(Cl)cc1)NCCN1CCOCC1`, the “activity, negative = inhibition” value was -28.6%.

Take `CC(=O)OCc1c(C(F)(F)F)nn(C)c1Sc1ccccc1`: the AC50 is 15.8 µM (active).

With `COc1ccc(-c2nc3cnc(Oc4cccc(Cl)c4)nc3n(C[C@H]3CCCO3)c2=O)cc1`, the concentration at half-maximal activity (AC50) is 5.01 µM (active).

With `Cc1cnc(CNc2ncnc3ccc(-c4ccc(N(C)C)cc4)cc23)cn1`, the half-maximal activity concentration (AC50) is 1 µM (active).

`CN(C)C(=O)c1ccc(-c2nccc(Nc3ccc(F)cc3)n2)cc1`: the AC50 is 6.31 µM (active).

Consider `O=S(=O)(c1ccc(Br)cc1)N1CCN(S(=O)(=O)c2ccc(Br)cc2)CC1`, for which the activity, negative = inhibition is -11.2% [at 11.4 µM].

Consider `CN(C)C(=O)CN(c1ccc2c(c1)OCO2)S(C)(=O)=O`, for which the “activity, negative = inhibition” value is -14.4%.

Take `Nc1ccc2[nH]cc(CCC(=O)O)c2c1`: the activity, negative = inhibition is -8.18% [at 11.4 µM].

For `CCN=C(Nc1cccc(F)c1)SC1CC(=O)N(c2ccc(OC)cc2)C1=O` (stereo not given), the concentration at half-maximal activity (AC50) was 6.31 µM (active).

On to `Cc1ccccc1-c1ccc2ncnc(N3CCNCC3)c2c1`, for which the concentration at half-maximal activity (AC50) is 3.16 µM (active).

`Clc1ccccc1NN(Cc1ccccn1)c1ccccc1Cl`: the activity, negative = inhibition is -22.4% [at 2.29 µM].

Turning to `O=C(c1cnccn1)N1CCC2(CCCN(c3ccccc3)C2)CC1`, the “activity, negative = inhibition” value was -3.6%.

For `COC(=O)C/C=C\[C@@H](C)[C@@H](/C=N\OC[C@@H]1O[C@H](c2ccccc2)C=C[C@@H]1Oc1ccc(OC)cc1)NS(=O)(=O)c1ccc(C)cc1`, the activity, negative = inhibition is -1.03% [at 11.4 µM].

As to `COC(=O)C/C=C\[C@@H](C)[C@@H](/C=N\OC[C@@H](O)COCc1ccco1)OC`, the activity, negative = inhibition was -1.53% [at 11.4 µM].

For the compound `Cc1ccc(S(=O)(=O)Nc2nc(C)c(NC(=O)Nc3ccc(Cl)cc3Cl)s2)cc1`, the “activity, negative = inhibition” value was -25.6%.

As to `Cc1cc(Br)ccc1NC(=O)CCSc1ccccc1`, the AC50 is 4.47 µM (active).

With `O=C(c1cccc(F)c1)N1CCC2(CC1)CCN(c1ccc(-c3ccccc3)cc1)CC2`, the “activity, negative = inhibition” value is 7.54%.

Take `CCn1c(CC(=O)Nc2ccc(C)cc2)nnc1SCC(=O)Nc1nc(C)cs1`: the “activity, negative = inhibition” value is -5.56%.

For `O=C(N/N=C/c1c[nH]c2ccccc12)c1ccn(Cc2ccc(Cl)cc2Cl)n1`, the AC50 was 0.708 µM (active).

Regarding `CCOc1cc(NC(=S)Nc2cccc(C)c2)c(OCC)cc1NC(=O)CC(C)C`, the concentration at half-maximal activity (AC50) was 5.01 µM (active).

As for `Cc1onc(-c2c(Cl)cccc2Cl)c1C(=O)Nc1ccc2c(c1)OCO2`, the concentration at half-maximal activity (AC50) is 3.16 µM (active).

As to `CC(=O)NC1=NN(c2ccccc2)C(=O)C1`, the “activity, negative = inhibition” value is -12.4%.

Consider `COC(=O)c1c(C)[nH]c(O)c1C=Nc1ccc(C(C)C)cc1`, for which the AC50 is 5.62 µM (active).

As for `Cc1ccc(CS(=O)(=O)CCC(=O)NCCCN2CCCC2=O)cc1`, the “activity, negative = inhibition” value was -15.9%.

In the case of `COc1ccc(CNc2ncnc3ccc(-c4ccccc4C#N)cc23)c(OC)c1`, the AC50 was 6.31 µM (active).

As for `CN1CCCN(C2C3CC4CC(C3)CC2C4)CC1` (stereo not given), the “activity, negative = inhibition” value was 3.67%.

Take `N#C/C(=C/c1cccc(C(F)(F)F)c1)c1nc(CCN2C(=O)c3ccccc3C2=O)cs1`: the AC50 is 12.6 µM (active).

With `Cc1noc(C)c1C(=O)N1CCC[C@@]2(CCN(Cc3ccccc3)C2)C1`, the “activity, negative = inhibition” value is 5.42%.

Take `Cc1ccccc1-c1cncnc1N(C)Cc1ccco1`: the concentration at half-maximal activity (AC50) was 15.8 µM (active).

`CCC(C)n1nnc2c(=O)oc3ccccc3c21` (stereo not given): the AC50 was 0.708 µM (active).

As for `CC(C)NC(=O)N1CC2(CCN(C(=O)c3ccco3)CC2)C1`, the “activity, negative = inhibition” value is -10.4%.

Take `O=C(CN(CC1CCCO1)C(=O)CNS(=O)(=O)c1ccc(Cl)cc1)NCCc1ccccc1` (stereo not given): the “activity, negative = inhibition” value is -20.7%.

As to `Cc1ccc(S(=O)(=O)N[C@H]2COC(=O)C/C=C\[C@@H](C)[C@H](NS(=O)(=O)c3ccc(C)cc3)COC(=O)[C@H](C)NC(=O)C/C=C\[C@H]2C)cc1`, the activity, negative = inhibition was -1.96% [at 11.4 µM].

Take `COc1ccc(C(C(=O)NC2CCCC2)N(C(=O)c2snc(-c3ccc(F)cc3)c2N)c2ccc(F)cc2)cc1` (stereo not given): the “activity, negative = inhibition” value is -15.3%.

`CS(=O)(=O)c1ccccc1COC(=O)Nc1ccc(Cl)cc1`: the AC50 is 17.8 µM (active).

As to `O=C(c1ccco1)N1CCC2(CC1)CN(Cc1cc(C(F)(F)F)cc(C(F)(F)F)c1)C2`, the “activity, negative = inhibition” value was -6.44%.

`COc1ccc(CNC(=O)c2csc(Cc3ccc(OC)cc3)n2)cc1`: the AC50 is 14.1 µM (active).

With `COc1ccc(/C=C/c2ccncc2)cc1`, the half-maximal activity concentration (AC50) was 1.26 µM (active).

As for `CC1(C)C2([N+](=O)[O-])CN3CC1([N+](=O)[O-])CN(C2)C31CCCC1`, the “activity, negative = inhibition” value is 5.96%.

As to `Cc1ccc(C(=O)c2cn(-c3ccc(F)c(Cl)c3)nn2)cc1`, the “activity, negative = inhibition” value was 24.6%.

As for `CC(C)OC(=O)CSc1nc(-c2ccc(F)cc2)nc2ccc(F)cc12`, the half-maximal activity concentration (AC50) was 1.12 µM (active).

Regarding `COc1ccc([N+](=O)[O-])cc1NCc1ccccc1C`, the AC50 was 2.82 µM (active).

With `COc1ccc(-c2nc3cnc(N(C)C)nc3n(C[C@H]3CCCO3)c2=O)cc1`, the AC50 was 3.16 µM (active).

For the compound `O=C(c1ccco1)N1CCC[C@@]2(CCN(c3ccncc3)C2)C1`, the AC50 is 12.6 µM (active).

As for `COc1ccc(/C=C(/C(=O)Nc2ccccc2C(=O)NC(C)C)c2ccccc2)cc1`, the AC50 was 15.8 µM (active).

Values taken from PubChem BioAssay AID1851 (National Center for Advancing Translational Sciences (NCATS), 2009).
